Where “and” joins values, the source holds several entries; their conditions need not be identical. Equal entries are not always repeated. Records with an inconclusive call do not appear. A call without a number means that no potency is given here. Some structures have more than one record in an assay (separate samples or runs), and their calls can disagree. Calls of active or inactive are those of the source. The call rests on the fitted dose curve.
assay: qHTS assay for small molecule disruptors of the mitochondrial membrane potential - cell viability (AID 720634); details: HepG2 viability, ATP luminescence (CellTiter-Glo), 1 h; series mostly up to 83.2 µM; activity change, negative = cytotoxicity: at the top concentration; further: nearly all actives have a fitted effect of over 20% in size;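 on activity change, negative = cytotoxicity: human HepG2 liver cancer cells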
From the text: U.S. Tox21 Program National Center for Advancing Translational Sciences [NCATS] NIH Chemical Genomics Center [NCGC] U.S. Environmental Protection Agency [EPA] National Institutes of Environmental Health Sciences [NIEHS] National Toxicology Program [NTP] U.S. Food and Drug Administration [FDA] Tox21 Assay Overview: Mitochondrial membrane potential (MMP), one of the parameters for mitochondrial function, is generated by mitochondrial electron transport chain that creates an electrochemical gradient by a series of redox reactions. This gradient drives the synthesis of ATP, a crucial molecule for various cellular processes. Measuring MMP in living cells is commonly used to assess the effect of chemicals on mitochondrial function; decreases in MMP can be detected using lipophilic cationic fluorescent dyes. […] The dye accumulates in the mitochondria of healthy cells as aggregates, with red fluorescence. The mitochondrial potential decreases and the dye could not accumulate in the mitochondria and remains in the cytoplasm in monomers, with green fluorescence. In addition to the mitochondrial potential assay, these cells were also used to test the cytotoxicity by determining the cell viability in the culture based on the quantitation of ATP present. The cytotoxicity was measured in the same assay well of MMP assay.
Tox21 Assay Protocol Summary: 2,000 HepG2 cells in 5 uL/well were dispensed into black, clear-bottom 1536-well plates using a Multidrop Combi (Thermo Scientific) dispenser. The assay plates were incubated for an overnight at 37 C to allow cells to attach to the wells, followed by the transfer of 23 nL compound or DMSO vehicle by a pin tool (Kalypsys). The plates were incubated for 1 hr at 37 C and 5% CO2, followed by the addition of 5 uL of 2X m-MPI dye into each well using Flying Reagent Dispenser (Aurora Discovery) and then CellTiter-Glo reagent was added at 4 uL/well and incubated 30 min at room temperature. Then luminescence intensity was quantified on a ViewLux CCD-based plate reader.
Potency means the concentration at half of the fitted maximal effect.

Which Potency does the source give for CCCCCCCCCCN here?
Its Potency is “inactive”.

For O=C(O)CCCCCCCCC(=O)O, which Potency is on record?
The Potency was “inactive”.

For CCCCCCCCCCCCCCCCO, which Potency is on record?
The Potency was “inactive”.

With CC1(C)CC(N)CC(C)(CN)C1 (stereo not given) as the compound, how does the Potency read?
Its Potency is “inactive”.

Which Potency does the source give for CCCCCCCO here?
The Potency was “inactive”.

With O=C(O)Cn1c(=O)n(Cc2ccc(Br)cc2F)c(=O)c2ccc(Cl)cc21 as the compound, how does the “activity change, negative = cytotoxicity” value read?
Its value is -17.3% (inactive).

For CCOC(=O)c1ccc(N)cc1, which Potency is on record?
The Potency was “inactive”.

With CC(C)CC(C)O (stereo not given) as the compound, how does the Potency read?
The Potency was “inactive”.

Which Potency does the source give for CCNc1cccc(C)c1 here?
Its Potency is “inactive”.

With COCCCN as the compound, how does the Potency read?
Its Potency is “inactive”.

For CC1(C)OC[C@@H]2O[C@@]3(C(=O)O)OC(C)(C)O[C@H]3[C@@H]2O1, which Potency is on record?
The Potency was “inactive”.

For CCO[Si](CCC#N)(OCC)OCC, which Potency is on record?
The Potency was “inactive”.

With Cc1ccc2ncccc2c1 as the compound, how does the Potency read?
Its Potency is “inactive”.

With CCOCCOCCOCCO as the compound, how does the Potency read?
The Potency was “inactive”.

For CSc1ccc(Cl)cc1, which Potency is on record?
Its Potency is “inactive”.

With CCCCCCCCCCCC(=O)OC as the compound, how does the Potency read?
Its Potency is “inactive”.

With CCCCCCCCCCCCCCCC(=O)OC(C)C as the compound, how does the Potency read?
The Potency was “inactive”.

Which Potency does the source give for C=C(C)[C@H]1CC=C(C)C(=O)C1 here?
Its Potency is “inactive”.

With CN1C(=O)CC[C@H]1c1cccnc1 as the compound, how does the Potency read?
Its Potency is “inactive”.

With COCCOC(=O)c1ccccc1C(=O)OCCOC as the compound, how does the Potency read?
The Potency was “inactive”.

For CN/C(=C\[N+](=O)[O-])NCCSCc1csc(CN(C)C)n1, which Potency is on record?
The Potency was “inactive”.

For CNC(=S)N(C)C, which Potency is on record?
The Potency was “inactive”.

For CCCCCCCCCCO, which Potency is on record?
Its Potency is “inactive”.

For CCNc1ccccc1, which Potency is on record?
Its Potency is “inactive”.

Which Potency does the source give for Cc1ccc(C(C)C)c(O)c1 here?
The Potency was “inactive and 61.1 µM (active)”.

With O=S(=O)(O)c1ccc(N=Nc2c(O)ccc3cc(S(=O)(=O)O)ccc23)cc1 as the compound, how does the Potency read?
Its Potency is “inactive”.

Which Potency does the source give for CCCCCCC=O here?
The Potency was “inactive”.

For CC(C)(Oc1ccc(CCNC(=O)c2ccc(Cl)cc2)cc1)C(=O)O, which Potency is on record?
Its Potency is “inactive”.

For COc1ccc(N)c(C)c1, which Potency is on record?
Its Potency is “inactive”.

Which Potency does the source give for CC1(C)NC(=O)NC1=O here?
The Potency was “inactive”.

With COc1ccccc1OCC(O)CO (stereo not given) as the compound, how does the Potency read?
The Potency was “inactive”.

Which Potency does the source give for CCCCCCCC=O here?
Its Potency is “inactive”.

With COc1ccc(C)cc1N as the compound, how does the Potency read?
Its Potency is “inactive”.

Which Potency does the source give for CC(CCl)OP(=O)(OC(C)CCl)OC(C)CCl (stereo not given) here?
The Potency was “inactive”.

Which Potency does the source give for OCc1ccccc1 here?
The Potency was “inactive”.

With CCOCC(=O)O as the compound, how does the Potency read?
The Potency was “inactive”.

With C[Si]1(C)O[Si](C)(C)O[Si](C)(C)O[Si](C)(C)O1 as the compound, how does the Potency read?
The Potency was “inactive”.

With CCCCCCO as the compound, how does the Potency read?
The Potency was “inactive”.

For N#Cc1ccccc1, which Potency is on record?
The Potency was “inactive”.

With Clc1ccccn1 as the compound, how does the Potency read?
Its Potency is “inactive”.
